Test [1] has as its target Lysosomal acid glucosylceramidase (Homo sapiens) (UniProt P04062). Kind of test: Glucocerebrosidase-p2 (AID 348; in the data active = potency below about 10 µM; also: potency is read from the fitted curve at half-maximal effect). The settings on record: purified GBA, blue fluorogenic substrate, 40 min. In short, it runs like this: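 Compounds titrated from 0.6 nM upwards against 0.2 nM enzyme in pH 5.9 citric acid/KH2PO4, taurocholate, tween-20; blue fluorogenic substrate 80 uM, 40 min room temperature, stopped and read Ex 365/Em 440 for AC50.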

The target of test [2] is Cytochrome P450 1A2 (Homo sapiens) (UniProt P05177). Kind of test: p450-cyp1a2 (AID 410; calls by dose curve; also: potency is read from the fitted curve at half-maximal effect). To be noted: recombinant CYP1A2, luciferin-ME demethylation, luminescence; series mostly up to 57 µM. An outline of the steps: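 20nM CYP1A2 with 100uM Luciferin-ME (at Km) in 100mM KPO4; compound preincubated 10 min, NADPH regeneration added, 60 min at room temperature. Luciferin quantified by luminescence after detection reagent; normalized to 57 uM furafylline.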
Sequence of Cytochrome P450 1A2 (Homo sapiens) (P05177 whole entry, looked up): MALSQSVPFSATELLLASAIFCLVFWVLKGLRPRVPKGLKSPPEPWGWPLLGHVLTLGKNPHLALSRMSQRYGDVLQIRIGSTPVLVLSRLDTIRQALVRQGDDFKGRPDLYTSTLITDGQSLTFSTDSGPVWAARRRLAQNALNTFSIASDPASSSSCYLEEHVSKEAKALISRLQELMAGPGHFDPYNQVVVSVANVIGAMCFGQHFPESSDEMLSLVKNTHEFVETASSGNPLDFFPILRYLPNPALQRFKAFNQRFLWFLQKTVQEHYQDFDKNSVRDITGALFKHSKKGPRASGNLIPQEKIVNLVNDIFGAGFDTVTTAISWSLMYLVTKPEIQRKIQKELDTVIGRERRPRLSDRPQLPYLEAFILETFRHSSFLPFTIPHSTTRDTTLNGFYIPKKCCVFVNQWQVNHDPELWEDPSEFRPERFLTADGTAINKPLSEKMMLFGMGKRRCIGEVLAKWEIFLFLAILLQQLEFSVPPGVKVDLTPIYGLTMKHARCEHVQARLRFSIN

A short description of test [3]: Stat Signaling Pathway (AID 446; active = well fitted curve in either direction with a large enough effect, not every such curve was filed as active;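 also: ME-180 cervical cancer cells given 40 pM IL-6 alongside compound; SIE-controlled beta-lactamase reporter measured as 460/530 nm FRET emission ratio; % is scaled to controls: 0 for no effect and ±100 for the full control effect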). The settings on record: ME-180 SIE beta-lactamase reporter, IL-6 stimulated, 5 h; at 7.69 µM (top of the series) unless noted. In short, it runs like this: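 ME-180 cells carrying a SIE-driven beta-lactamase reporter are stimulated with 40 pM IL-6 for 5 h at 37C in the presence of compound. The 460/530 nm FRET substrate ratio is read after 2.5 h at RT. Data are normalised to 300 pM IL-6 and to 125 nM JAK inhibitor controls.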

The target in test [4] is Glucocorticoid receptor (Homo sapiens) (UniProt P04150). Kind of test: GR-GFP Redistribution (AID 450;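 active = compounds whose dose series gives a full or clear partial fitted curve of increased nuclear translocation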; also: potency is read from the fitted curve at half-maximal effect). The settings on record: U2OS GR-GFP nuclear translocation, laser cytometry, 2 h.
Sequence of Glucocorticoid receptor (Homo sapiens) (P04150 whole entry, looked up, the tested form may be a part): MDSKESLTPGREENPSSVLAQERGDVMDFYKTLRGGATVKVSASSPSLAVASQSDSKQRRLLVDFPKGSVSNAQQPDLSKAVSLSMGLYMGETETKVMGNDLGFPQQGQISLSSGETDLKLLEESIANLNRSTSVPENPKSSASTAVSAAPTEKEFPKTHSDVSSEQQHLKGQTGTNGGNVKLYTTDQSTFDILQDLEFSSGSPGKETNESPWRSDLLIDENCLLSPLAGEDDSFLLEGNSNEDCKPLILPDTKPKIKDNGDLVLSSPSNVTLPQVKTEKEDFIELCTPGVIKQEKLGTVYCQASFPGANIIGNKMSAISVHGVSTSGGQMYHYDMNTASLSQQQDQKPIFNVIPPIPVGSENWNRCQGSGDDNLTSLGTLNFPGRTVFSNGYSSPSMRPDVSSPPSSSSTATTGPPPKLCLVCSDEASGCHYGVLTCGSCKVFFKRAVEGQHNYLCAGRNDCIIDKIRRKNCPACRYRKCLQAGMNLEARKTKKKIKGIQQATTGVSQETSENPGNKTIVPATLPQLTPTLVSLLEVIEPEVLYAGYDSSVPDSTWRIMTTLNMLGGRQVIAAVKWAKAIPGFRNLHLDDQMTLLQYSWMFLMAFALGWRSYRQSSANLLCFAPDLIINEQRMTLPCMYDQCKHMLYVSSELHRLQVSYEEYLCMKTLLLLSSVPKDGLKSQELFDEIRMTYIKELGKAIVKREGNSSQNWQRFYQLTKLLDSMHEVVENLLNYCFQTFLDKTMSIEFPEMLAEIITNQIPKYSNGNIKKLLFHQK
Test [5] has the same target. Kind of test: GR-EFC Redistribution (AID 451; calls by dose curve; also: potency is read from the fitted curve at half-maximal effect). To be noted: CHO-K1 GR-EFC translocation, beta-gal luminescence, 2 h. An outline of the steps: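 CHO-K1 cells expressing nuclear EA and GR-ED fragments of b-gal; compounds titrated up to 46 uM final, 2 h at 37 C. GR nuclear translocation read as complemented b-gal luminescence after 1 h RT detection.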
Test [6] has as its target Mitogen-activated protein kinase 10 (Mus musculus) (UniProt Q61831). Description: JNK3 AlphaScreen Assay (AID 530; active = well fitted curve in either direction with a large enough effect, not every such curve was filed as active;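 also: kinase came from lysate of stimulated human HepG2 cells; signal reports phosphorylation of biotinylated GST-cJun 1-79 at Ser73 with 10 µM ATP; % is scaled to controls: 0 for no effect and ±100 for the full control effect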). The settings on record: JNK3 lysate, c-Jun phosphorylation; series mostly up to 57.1 µM. In short, it runs like this:
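Pre-activated (IL-1β/TNFα) JNK3 in HepG2 lysates phosphorylates biotin-GST-cJun(1-79), 10 uM ATP; anti-phospho-cJun(Ser73) AlphaScreen read at room temperature, pH 7.6 Tris buffer. Compounds pre-incubated 15 min as titrations.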

For test [7], the target named is 3',5'-cyclic-AMP phosphodiesterase 4B (Homo sapiens) (UniProt Q07343). Kind of test: qHTS Assay for Inhibitors of PDE-IV (AID 607; active = well fitted activation curve with a large enough effect in the main read-out, with a control signal flat, not every such curve was filed as active; also: % of control where 0% means no effect). The settings on record: HEK293 ACTOne CNG channel cells, membrane potential fluorescence; series mostly up to 22.9 µM. In short, it runs like this: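 HEK293 ACTOne cells with CNG channel (1000/well), endogenous PDE4; membrane potential dye, compounds up to 22.9 uM final. Fluorescence Ex 535/Em 590; RO 20-1724 (100 uM final) as reference.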
Sequence of 3',5'-cyclic-AMP phosphodiesterase 4B (Homo sapiens) (Q07343 whole entry, looked up): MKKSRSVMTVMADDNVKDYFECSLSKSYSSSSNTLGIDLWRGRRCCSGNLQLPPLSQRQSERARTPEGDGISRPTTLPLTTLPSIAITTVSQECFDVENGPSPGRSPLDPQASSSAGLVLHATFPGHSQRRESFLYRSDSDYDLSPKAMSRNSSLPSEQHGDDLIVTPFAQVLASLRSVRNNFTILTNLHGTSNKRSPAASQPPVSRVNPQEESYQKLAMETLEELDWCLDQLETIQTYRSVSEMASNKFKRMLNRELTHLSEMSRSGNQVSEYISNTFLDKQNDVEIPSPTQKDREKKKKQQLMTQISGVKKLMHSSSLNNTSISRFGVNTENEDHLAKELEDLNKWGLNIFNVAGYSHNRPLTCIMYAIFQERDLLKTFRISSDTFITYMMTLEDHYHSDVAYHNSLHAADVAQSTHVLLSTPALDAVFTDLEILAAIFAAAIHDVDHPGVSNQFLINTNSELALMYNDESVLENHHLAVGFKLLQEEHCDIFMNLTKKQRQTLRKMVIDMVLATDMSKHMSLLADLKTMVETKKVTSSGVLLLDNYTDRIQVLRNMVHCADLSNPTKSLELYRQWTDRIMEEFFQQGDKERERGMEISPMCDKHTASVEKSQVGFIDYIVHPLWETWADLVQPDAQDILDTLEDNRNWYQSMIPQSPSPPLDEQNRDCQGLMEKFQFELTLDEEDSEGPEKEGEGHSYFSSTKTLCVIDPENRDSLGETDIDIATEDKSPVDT

Test [8] concerns the target Cytochrome P450 3A4 (Homo sapiens) (UniProt P08684). Description: qHTS Assay for Activators of Cytochrome P450 3A4 (AID 885). Also: nearly all actives have a fitted effect of over 65% in size. To be noted: recombinant CYP3A4, Luciferin-PPXE luminescence, 60 min; series mostly up to 57.1 µM. An outline of the steps: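 Human CYP3A4 (20 nM) with Luciferin-PPXE at 25 uM (its KM) in 200 mM KPO4; 10 min compound preincubation, then NADPH regeneration and 60 min reaction at RT. Luciferin read by luminescence; normalized to 57 uM ketoconazole full inhibition.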

The nature of test [9]: Confirmation and Secondary Assay for Modulators of Hemoglobin Beta Chain Splicing at IVS2 654 locus (AID 910).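 Also: HeLa cells stably carrying EGFP split by mutant beta-globin IVS2-654 intron; % of control where 0% means no effect.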 The settings on record: HeLa EGFP-654 splicing reporter, GFP fluorescence, 48 h; series mostly up to 38.3 µM. In short, it runs like this: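 HeLa cells stably expressing EGFP interrupted by β-globin IVS2-654 intron, seeded overnight in Opti-MEM/2% FCS, then treated 2 days at 37 °C. Restored splicing read as total peak GFP intensity per well by laser scanning cytometry (488 nm excitation, 500–520 nm emission); 500 nM antisense PNA as control.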

Test [10] can be described thus: Confirmation and Secondary Assay for Modulators of Hemoglobin Beta Chain Splicing at IVS2 705 locus (AID 930).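 Also: HeLa cells stably expressing the EGFP-705 splicing reporter; GFP fluorescence per well restored by corrected splicing of the IVS2-705 intron in EGFP; % of control where 0% means no effect.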 The settings on record: HeLa EGFP-705 splicing reporter, GFP fluorescence, 48 h; series mostly up to 38.3 µM. An outline of the steps:
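Splice-correction reporter: EGFP cDNA split by beta-globin intron 2 bearing the 705 mutation, stably in HeLa. Compound incubation 2 days, 37C; fluorescent objects 5-250 µm summed per well.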

Test [11] can be described thus: qHTS Assay for Lipid Storage Modulators (AID 1519; calls by dose curve). The settings on record: Drosophila S3 cells, BODIPY lipid droplet/cell ratio, laser cytometry, cells loaded with oleic acid; for activity change, negative = inhibition: at 57.5 µM (top of the series). An outline of the steps:
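Cells seeded at 5,000 per well were treated with compounds over a concentration series and loaded with oleic acid (400 uM, as added). Lipid droplet fluorescence (488 nm excitation, 500-530 nm channel) was read by laser-scanning cytometry and normalized to 20 uM Triacsin C.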

Test [12] deals with Ubiquitin carboxyl-terminal hydrolase 1 (Homo sapiens) (UniProt O94782). Kind of test: Inhibitors of USP1/UAF1: Pilot qHTS (AID 504865).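 Also: rhodamine fluorescence freed from ubiquitin-rhodamine substrate followed over time; top concentration of the series differs between compounds; % is scaled to controls: 0 for no effect and ±100 for the full control effect; nearly all actives have a fitted effect of over 35% in size.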 To be noted: purified USP1/UAF1, Ub-rhodamine cleavage fluorescence; series mostly up to 54.9 µM. An outline of the steps: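 1nM USP1/UAF1 + cpd, 15 min RT; start w/ Ub-Rho 150nM final; kinetic FL 480/540 nm, 6 reads q60 s. Buffer 50mM HEPES pH 7.8, 0.5mM EDTA, 1mM TCEP, 0.01% Tween-20, 0.1 mg/ml BSA.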
Sequence of Ubiquitin carboxyl-terminal hydrolase 1 (Homo sapiens) (O94782 whole entry, looked up): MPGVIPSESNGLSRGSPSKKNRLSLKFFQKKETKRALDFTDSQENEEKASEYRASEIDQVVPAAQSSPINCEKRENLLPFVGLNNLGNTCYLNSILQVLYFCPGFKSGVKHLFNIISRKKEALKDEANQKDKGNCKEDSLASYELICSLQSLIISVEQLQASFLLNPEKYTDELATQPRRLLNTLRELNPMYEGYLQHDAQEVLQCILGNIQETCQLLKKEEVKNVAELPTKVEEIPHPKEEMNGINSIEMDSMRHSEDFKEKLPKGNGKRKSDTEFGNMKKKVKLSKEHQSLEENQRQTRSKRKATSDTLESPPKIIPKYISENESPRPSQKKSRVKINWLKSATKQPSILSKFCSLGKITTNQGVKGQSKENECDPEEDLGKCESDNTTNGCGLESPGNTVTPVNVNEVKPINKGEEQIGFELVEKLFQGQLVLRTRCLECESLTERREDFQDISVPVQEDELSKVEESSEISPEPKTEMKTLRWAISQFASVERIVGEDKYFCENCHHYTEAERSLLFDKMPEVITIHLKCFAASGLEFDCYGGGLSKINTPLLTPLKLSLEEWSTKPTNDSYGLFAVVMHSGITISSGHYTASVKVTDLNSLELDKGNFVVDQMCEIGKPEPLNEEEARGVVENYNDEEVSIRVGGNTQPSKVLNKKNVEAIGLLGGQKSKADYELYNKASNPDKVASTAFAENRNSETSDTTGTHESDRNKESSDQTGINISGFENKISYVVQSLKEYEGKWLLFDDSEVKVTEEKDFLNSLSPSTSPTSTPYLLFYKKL

A short description of test [13]: Primary qHTS for small molecule stabilizers of the endoplasmic reticulum resident proteome: Secreted ER Calcium Modulated Protein (SERCaMP) assay (AID 1508630). Also: % is scaled to controls: 0 for no effect and ±100 for the full control effect. To be noted: SH-SY5Y GLuc-SERCaMP (Gaussia luciferase released on ER calcium loss) secretion, thapsigargin, luminescence; series mostly up to 38.4 µM. An outline of the steps: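 GLuc-SERCaMP-expressing SH-SY5Y cells, pretreated 16 h with compound, are challenged with thapsigargin to empty ER calcium stores; after 4 h, coelenterazine is added directly to the medium and luminescence is imaged.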

Test [14] has as its target Cytochrome P450 2C19 (Homo sapiens) (UniProt P33261). Kind of test: qHTS Assay for Inhibitors and Substrates of Cytochrome P450 2C19 (AID 899). Also: potency is read from the fitted curve at half-maximal effect; nearly all actives have a fitted effect of over 60% in size. To be noted: recombinant CYP2C19, luciferin-H EGE luminescence; series mostly up to 57.1 µM. In short, it runs like this: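 Luminescent read-out of luciferin formed from Luciferin-H EGE (10uM, equal to KM). Enzyme 5nM in 50mM KPO4; compound added, 10 min at 37C, then NADPH regenerating system for 60 min at 37C. Full inhibition defined by 57uM ketoconazole.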

Test [15] can be described thus: qHTS Assay for Identification of Small Molecule Agonists for Hypoxia Response Element Signaling Pathway (AID 914; active = well fitted activation curve with a large enough effect in the signal ratio, with a control signal flat, not every such curve was filed as active; the % refers to the signal ratio; also: potency is read from the fitted curve at half-maximal effect; as to activation: % of control where 0% means no effect). To be noted: ME-180 HRE-bla reporter, beta-lactamase ratio, CoCl2, 17 h; activation: stronger effect = higher value. An outline of the steps:
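Cells were plated overnight, pin-dosed with compound in a titration series, co-stimulated with EC50 CoCl2 and incubated 17 hours at 37 degrees Celsius. CCF4 substrate was then loaded, and AC50 values came from the 460nm/530nm ratio.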

Test [16] can be described thus: NFAT Signaling Pathway (AID 444; active = well fitted curve in either direction with a large enough effect, not every such curve was filed as active;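 also: carbachol stimulus at about its EC50 of 1 µM final; % is scaled to controls: 0 for no effect and ±100 for the full control effect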). The settings on record: Jurkat NFAT-bla M1, carbachol, beta-lactamase ratio, 5 h; at 7.69 µM (top of the series) unless noted. An outline of the steps: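 Jurkat cells with NFAT-driven β-lactamase reporter and co-expressed M1 receptor, stimulated with carbachol (final 1 uM, ~EC50), compound titration, 5 h at 37 °C. CCF4 loaded 1 h at RT; 460/530 nm ratio gave %activity and AC50.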

The target in test [17] is Cytochrome P450 2D6 (Homo sapiens) (UniProt P10635). Kind of test: qHTS Assay for Inhibitors and Substrates of Cytochrome P450 2D6 (AID 891). Also: potency is read from the fitted curve at half-maximal effect; nearly all actives have a fitted effect of over 60% in size. The settings on record: recombinant CYP2D6, luciferin-ME EGE luminescence; series mostly up to 57.1 µM. In short, it runs like this: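 Human CYP2D6 (5 nM) with 30 uM Luciferin-ME EGE (at Km) in 100 mM KPO4, compound preincubated 10 min, then NADPH regeneration system for 60 min at room temperature. Luciferin read by luminescence; normalized to 1.43 uM quinidine.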
Sequence of Cytochrome P450 2D6 (Homo sapiens) (P10635 whole entry, looked up): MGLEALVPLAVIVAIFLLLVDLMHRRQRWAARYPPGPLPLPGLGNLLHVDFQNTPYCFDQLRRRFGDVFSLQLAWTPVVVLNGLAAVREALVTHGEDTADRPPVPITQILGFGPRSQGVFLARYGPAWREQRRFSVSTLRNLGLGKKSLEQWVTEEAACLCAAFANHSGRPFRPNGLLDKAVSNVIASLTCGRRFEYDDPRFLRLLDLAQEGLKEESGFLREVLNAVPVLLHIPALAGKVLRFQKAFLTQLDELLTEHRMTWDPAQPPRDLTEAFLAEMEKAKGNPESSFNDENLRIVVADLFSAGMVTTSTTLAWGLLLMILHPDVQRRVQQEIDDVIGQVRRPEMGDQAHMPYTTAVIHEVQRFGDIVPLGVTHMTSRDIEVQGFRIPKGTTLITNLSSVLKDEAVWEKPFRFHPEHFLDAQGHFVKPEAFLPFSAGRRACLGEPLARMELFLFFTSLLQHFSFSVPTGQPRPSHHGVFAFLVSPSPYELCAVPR

Test [18] can be described thus: AP1 Signaling Pathway (AID 357; active = well fitted curve in either direction with a large enough effect, not every such curve was filed as active). The settings on record: ME-180 (cervical carcinoma) AP-1-bla reporter, EGF-induced, beta-lactamase ratio, 5 h; at 7.69 µM (top of the series) unless noted. In short, it runs like this:
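Modulation of EGF-driven AP-1 transcription was assessed with a beta-lactamase reporter in ME-180 cells. Compound and EC50 EGF were co-incubated 5 hours at 37 °C before 2.5-hour CCF4 loading at room temperature and dual-emission reading.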

The mark [19] stands for this setting: measured here: cell count channel max response.
The mark [20] stands for this setting: measured here: lipid channel max response.

These results are taken from PubChem BioAssay (NCATS).

Results filed as inconclusive are left out. Active and inactive are the calls of the source. Unless noted, calls follow the shape of the dose curve; as a rule, active = well fitted curve in the direction sought with a large enough effect; inconclusive = small, poorly fitted or top-dose-only effect, or another doubt; inactive = no such curve, though single readings can be large; an effect the other way counts as inactive or inconclusive.

Sequence of Cytochrome P450 3A4 (Homo sapiens) (P08684 whole entry, looked up): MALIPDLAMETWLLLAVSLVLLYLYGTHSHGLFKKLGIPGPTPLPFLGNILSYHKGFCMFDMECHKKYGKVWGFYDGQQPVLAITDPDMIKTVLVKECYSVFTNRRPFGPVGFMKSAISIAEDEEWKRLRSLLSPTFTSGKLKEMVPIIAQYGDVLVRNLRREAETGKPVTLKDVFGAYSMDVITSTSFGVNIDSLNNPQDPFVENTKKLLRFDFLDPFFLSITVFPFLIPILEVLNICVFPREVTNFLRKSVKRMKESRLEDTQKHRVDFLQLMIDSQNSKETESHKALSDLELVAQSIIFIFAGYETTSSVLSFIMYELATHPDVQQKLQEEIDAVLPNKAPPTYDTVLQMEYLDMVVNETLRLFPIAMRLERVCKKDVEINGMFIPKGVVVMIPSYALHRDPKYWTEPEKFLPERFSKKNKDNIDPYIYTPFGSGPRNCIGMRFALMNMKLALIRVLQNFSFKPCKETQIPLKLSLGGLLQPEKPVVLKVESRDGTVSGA
Sequence of Lysosomal acid glucosylceramidase (Homo sapiens) (P04062 whole entry, looked up): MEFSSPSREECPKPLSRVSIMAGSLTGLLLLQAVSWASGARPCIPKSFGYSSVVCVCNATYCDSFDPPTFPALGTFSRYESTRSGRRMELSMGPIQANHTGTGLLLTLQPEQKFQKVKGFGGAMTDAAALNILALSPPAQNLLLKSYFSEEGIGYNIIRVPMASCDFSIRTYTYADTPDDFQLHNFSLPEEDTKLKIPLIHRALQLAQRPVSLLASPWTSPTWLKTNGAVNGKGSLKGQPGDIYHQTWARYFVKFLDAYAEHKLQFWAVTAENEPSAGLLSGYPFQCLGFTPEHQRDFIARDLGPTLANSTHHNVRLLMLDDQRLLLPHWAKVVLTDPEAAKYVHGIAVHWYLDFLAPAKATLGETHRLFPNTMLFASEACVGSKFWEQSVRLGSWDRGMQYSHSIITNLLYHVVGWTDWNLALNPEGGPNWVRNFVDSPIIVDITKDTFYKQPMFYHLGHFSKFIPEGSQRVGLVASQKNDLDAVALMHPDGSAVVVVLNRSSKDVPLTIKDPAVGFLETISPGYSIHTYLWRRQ
Sequence of Cytochrome P450 2C19 (Homo sapiens) (P33261 whole entry, looked up): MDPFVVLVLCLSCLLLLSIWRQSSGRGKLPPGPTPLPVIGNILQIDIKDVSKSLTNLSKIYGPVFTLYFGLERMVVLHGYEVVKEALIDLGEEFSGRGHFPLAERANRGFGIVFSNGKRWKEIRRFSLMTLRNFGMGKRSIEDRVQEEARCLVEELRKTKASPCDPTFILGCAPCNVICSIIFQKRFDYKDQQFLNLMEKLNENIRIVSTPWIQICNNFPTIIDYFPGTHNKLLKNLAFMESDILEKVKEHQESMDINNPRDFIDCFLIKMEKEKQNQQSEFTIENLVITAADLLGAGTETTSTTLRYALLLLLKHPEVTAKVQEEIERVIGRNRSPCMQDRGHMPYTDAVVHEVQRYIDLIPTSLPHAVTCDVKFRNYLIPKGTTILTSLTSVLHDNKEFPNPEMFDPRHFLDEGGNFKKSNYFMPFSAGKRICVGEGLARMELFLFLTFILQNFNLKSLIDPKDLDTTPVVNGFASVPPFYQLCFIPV

Regarding `Cc1cnc(CNc2ncncc2-c2ccccc2CN(C)C)cn1`, the Potency in test [1] was > 11.4 µM (inactive); in test [2], 12.6 µM (active); in test [4], > 46 µM (inactive); in test [5] it was > 46 µM (inactive). In addition, the activity, negative = inhibition in test [3] was 17.1% (inactive). Also, the Potency result in test [6], in test [7], in [8], in test [9] and in [12] was “inactive” each time. Also, the call in test [10] and in test [13] was inactive. In test [11], the activity change, negative = inhibition was -8.48% (inactive). In addition, the values for the max response in test [11] (setting [19]) and in test [11] (setting [20]) were 4.47% and 0.168%, respectively.
With `Cc1noc(C)c1-c1ccc2ncnc(N(C)Cc3ccco3)c2c1`, the Potency is > 11.4 µM (inactive) in test [1]; 2.51 µM (active) in test [2]; > 46 µM (inactive) in [4]; > 46 µM (inactive) in [5]; 5.01 µM (active) in [14]; 1.58 µM (active) in test [15]. For the same compound, the Potency result in test [6], in [8], in test [9] and in test [12] was “inactive” in each case. Further, the result in test [10] and in [13] was inactive. Besides, the activity change, negative = inhibition in [11] is 2.4% (inactive). Also, the max response in [11] (setting [19]) was 23.8%; in [11] (setting [20]), 25.4%.
Consider `CS(=O)(=O)N1CCC2(CC1)CN(c1ccccc1)C2`, for which the Potency is > 11.4 µM (inactive) in test [1], 20 µM (active) in test [2], > 46 µM (inactive) in test [5] and 1.26 µM (active) in test [17]. The activity change, negative = inhibition is 24.3% (inactive) in [16] and 0.887% (inactive) in test [11]. The activity, negative = inhibition in [3] is -8.44% (inactive). Further, the Potency result in test [6] and in test [7] was “inactive” throughout. The max response in [11] (setting [19]) came out at 14%; in test [11] (setting [20]), 17.6%. The outcome in test [13] was inactive.
On to `O=C(c1cccc(F)c1)N1CCC2(CCCN(c3ccccn3)C2)CC1`, for which the Potency in test [1] was > 11.4 µM (inactive); in test [5], > 46 µM (inactive). Also, the activity change, negative = inhibition was -14% (inactive) in [18] and 6.75% (inactive) in test [11]. In addition, the Potency result in test [6] and in test [7] was “inactive” in each case. In addition, the activation in test [15] is -10.7% (inactive). The figures for the max response in [11] (setting [19]) and in test [11] (setting [20]) were 9.06% and 21.3%, respectively. Further, in [13], the result was inactive.
Take `CC(C)NC(=O)N1CC[C@@]2(CCCN(S(=O)(=O)c3ccccc3)C2)C1`: the figures for the Potency in test [1] and in [5] were > 11.4 µM (inactive) and > 46 µM (inactive), respectively. In addition, the Potency entry in [2], in test [6], in [7] and in test [8] was “inactive” each time. The activity change, negative = inhibition in test [16] was 18.4% (inactive); in test [11], 3.83% (inactive). The activity, negative = inhibition in test [3] is 1.4% (inactive). Also, the values for the max response in test [11] (setting [19]) and in test [11] (setting [20]) were -9.01% and -4.67%, respectively. In addition, the outcome in test [13] was inactive.
Turning to `COc1ccccc1CN1CCCC2(CCN(C(=O)c3cc(C(F)(F)F)cc(C(F)(F)F)c3)CC2)C1`, the Potency in test [1] was > 11.4 µM (inactive); in test [5], > 46 µM (inactive). Further, the activity change, negative = inhibition in test [18] is 16.7% (inactive); in [11] it was 3.12% (inactive). In addition, the Potency result in [6] and in [7] was “inactive” throughout. In addition, the max response in test [11] (setting [19]) was -3.38%; in test [11] (setting [20]) it was 1.79%. In [13], the result was inactive.
`Cn1cccc1C(=O)N1CCC2(CCCN(C(=O)Nc3cccc(F)c3)C2)CC1`: the Potency in test [1] is > 11.4 µM (inactive); in test [5], > 46 µM (inactive). The activity change, negative = inhibition is -15.3% (inactive) in test [18] and 5.97% (inactive) in [11]. For the same compound, the Potency result in [6], in test [7] and in test [8] was “inactive” each time. The max response in [11] (setting [19]) is -2.38%; in [11] (setting [20]), 6.22%. For the same compound, in test [13], the outcome was inactive.
